Laboratory results published in PubChem BioAssay (EPA / NIEHS).
Records with an inconclusive call do not appear. Activity calls are given as the source filed them. Rule for the calls, unless noted: active = hit-call score of the fitted dose curve at least 0.9, where 1 is the maximum; inactive = score below 0.9.

How the values were obtained:
[1] = ACEA_ER_80hr: ACEA Biosciences xCELLigence Real-Time Cell Analysis on Estrogen Receptor Agonism for Proliferation (AID 2282667; active = hit-call score of the fitted dose curve at least 0.9, where 1 is the maximum); conditions: T47D proliferation, impedance (xCELLigence), 80 h
Summary of the method: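 T47D human breast cells were seeded on electrode plates, monitored overnight, then exposed continuously to compounds in eight-point 1:4 dilutions from 100 uM (max 0.5% DMSO). Impedance-based growth was read at 80 h, fitted upward relative to DMSO.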

[2] = APR_HepG2_CellCycleArrest_24hr: Apredica 24-hour HepG2 Assay for Cell Cycle Arrest (AID 2282905); conditions: imaging, actives raise or lower the signal;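 note: cell cycle arrest scored as ratio of 2N to 4N nuclear DNA content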
Summary of the method: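 Step one: dose HepG2 with test compounds, 0.39–200 uM, 0.5% DMSO, 24 hr. Step two: fix, permeabilize, stain nuclei with Hoechst 33342. Step three: image six fields per well at 20x, quantify DNA content, fit bidirectionally relative to DMSO.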

[3] = APR_HepG2_NuclearSize_24hr: Apredica 24-hour HepG2 Assay for Nuclear Size (AID 2282907); conditions: high-content imaging, actives raise or lower the signal
Summary of the method: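 After fixation and permeabilization, 24-hr-treated HepG2 cells were stained with Hoechst 33342 and imaged on an ArrayScan (20x). Doses spanned 0.39–200 uM in duplicate. Nuclear diameter changes in either direction were fitted relative to 0.5% DMSO controls.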

[4] = APR_HepG2_CellLoss_24hr: Apredica 24-hour HepG2 Assay for Cell Loss (AID 2282908); conditions: high-content imaging;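 for AC50: fit in both directions so a hit may be cell loss or gain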
Summary of the method: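 Duplicate wells received compound at ten concentrations (0.39–200 uM; final DMSO 0.5% v/v). After fixation with formaldehyde, nuclei stained with Hoechst 33342 were imaged at 20x. Loss or gain of cell count was fitted relative to DMSO controls.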

[5] = APR_HepG2_MicrotubuleCSK_24hr: Apredica 24-hour HepG2 Assay for Microtubule CSK Stabilty (AID 2282909); conditions: HepG2 microtubule cytoskeleton imaging, actives raise or lower the signal
Summary of the method: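 Microtubule stability is scored from tubulin immunofluorescence in fixed HepG2 cells imaged at 20x. Cells receive ten compound concentrations up to 200 uM for 24 h; taxol and DMSO serve as positive and negative controls.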

[6] = APR_HepG2_MitoticArrest_24hr: Apredica 24-hour HepG2 Assay for Mitotic Arrest (AID 2282910); conditions: high-content imaging, actives raise or lower the signal
Summary of the method: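 HepG2, 24 hr dosing, 0.39–200 uM, 0.5% DMSO final. Formaldehyde-fixed, Triton-permeabilised, anti-phospho-histone H3 plus Hoechst. ArrayScan imaging at 20x; bidirectional fit vs DMSO baseline.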

[7] = APR_HepG2_MitoMembPot_24hr: Apredica 24-hour HepG2 Assay for Mitochondrial Membrane Potential (AID 2282911); conditions: imaging, actives raise or lower the signal
Summary of the method: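 HepG2 human liver cells were exposed 24 hr to compounds at 0.39–200 uM (final DMSO 0.5% v/v) in duplicate. MitoTracker Red CMXRos (250 nM, 30 min) was loaded before formaldehyde fixation; fluorescence was imaged by ArrayScan HCS and fitted bidirectionally versus DMSO.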

[8] = APR_HepG2_MitoMass_24hr: Apredica 24-hour HepG2 Assay for Mitochondrial Mass (AID 2282912); conditions: high-content imaging, actives raise or lower the signal
Summary of the method: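 Readout: fluorescence of MitoTracker Red CMXRos (250 nM, added 30 min pre-fixation) in fixed HepG2 cells imaged by HCS. Exposure lasted 24 hr at 0.39–200 uM; increases and decreases were both fitted relative to DMSO.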

[9] = APR_HepG2_p53Act_24hr: Apredica 24-hour HepG2 Assay for p53 Activation (AID 2282913); conditions: high-content imaging, actives raise or lower the signal;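 note: p53 protein immunofluorescence averaged per cell in HepG2 with Hoechst nuclei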
Summary of the method: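 HepG2 cells exposed 24 hr to compounds at 0.39–200 uM (10 concentrations, duplicate), final DMSO 0.5% v/v. After formaldehyde fixation and Triton permeabilization, p53 was immunolabeled (sheep anti-p53, Cy5 secondary) with Hoechst 33342 nuclear counterstain, then imaged by high-content fluorescence microscopy.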

[10] = APR_HepG2_CellCycleArrest_72hr: Apredica 72-hour HepG2 Assay for Cell Cycle Arrest (AID 2282914); conditions: high-content imaging, actives raise or lower the signal
Summary of the method: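 HepG2 cells were exposed to compounds at 0.39–200 uM (0.5% v/v DMSO final, duplicates) for 72 hr, fixed in 3.7% formaldehyde, permeabilized and stained with Hoechst 33342. Nuclear DNA content was quantified by high-content imaging; gain or loss of signal was fitted bidirectionally against DMSO.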

[11] = APR_HepG2_CellLoss_72hr: Apredica 72-hour HepG2 Assay for Cell Loss (AID 2282915); conditions: high-content imaging
Summary of the method: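 HepG2 cells exposed 72 h to compound at 0.39–200 uM (10 concentrations, duplicate) in 0.5% DMSO. Fixed with 3.7% formaldehyde and Hoechst 33342-stained. Imaged at 20x; nuclear count gives cell number, fitted bidirectionally versus DMSO.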

[12] = APR_HepG2_P-H2AX_72hr: Apredica 72-hour HepG2 Assay for H2AX Phosphorylation (AID 2282916); conditions: imaging, actives raise or lower the signal;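 note: phospho-histone H2A.x immunostain intensity per cell marking DNA damage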
Summary of the method: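 Phospho-H2A.x imaging endpoint in HepG2 after 72 hr compound exposure (0.39–200 uM, duplicate wells). Activity derived by bidirectional curve fitting with DMSO as baseline.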

[13] = APR_HepG2_MitoMembPot_72hr: Apredica 72-hour HepG2 Assay for Mitochondrial Membrane Potential (AID 2282917); conditions: imaging, actives raise or lower the signal
Summary of the method: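 HepG2 cells dosed 72 hr with compound at 0.39–200 uM in duplicate, 0.5% v/v DMSO final. Mitochondria stained with 250 nM MitoTracker Red CMXRos for 30 min before formaldehyde fixation, imaged by high-content fluorescence; bidirectional fit versus DMSO.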

[14] = APR_HepG2_MitoticArrest_72hr: Apredica 72-hour HepG2 Assay for Mitotic Arrest (AID 2282918); conditions: high-content imaging, actives raise or lower the signal
Summary of the method: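 HepG2 cells were exposed for 72 hr to compound at 0.39–200 uM (10 concentrations, duplicate) in 0.5% v/v DMSO, fixed in 3.7% formaldehyde, immunostained for phospho-histone H3 with Hoechst 33342 and imaged by high-content fluorescence; bidirectional fits versus DMSO.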

[15] = APR_HepG2_MicrotubuleCSK_72hr: Apredica 72-hour HepG2 Assay for Microtubule CSK Stabilty (AID 2282919); conditions: HepG2 microtubule cytoskeleton, high-content imaging, actives raise or lower the signal
Summary of the method: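 HepG2, 72 hr cmpd exposure, 0.39–200 uM (10 pts, duplicate), 0.5% DMSO. 3.7% formaldehyde fix, 0.5% Triton perm, anti-alpha-tubulin/Cy5 plus Hoechst. HCS fluorescence intensity; bidirectional fit vs DMSO baseline; taxol as positive control.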

[16] = APR_HepG2_P-H2AX_24hr: Apredica 24-hour HepG2 Assay for H2AX Phosphorylation (AID 2282920); conditions: high-content imaging, actives raise or lower the signal
Summary of the method: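 HepG2 human liver cells were exposed for 24 hr to compounds at 0.39–200 uM in duplicate, with 0.5% v/v DMSO final. Fixed cells were immunostained for phospho-histone H2A.x plus Hoechst 33342, imaged by HCS fluorescence, and fitted bidirectionally against DMSO.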

[17] = APR_HepG2_StressKinase_72hr: Apredica 72-hour HepG2 Assay for Stress Kinase (AID 2282921); conditions: HepG2 stress kinase (phospho-c-Jun) imaging, actives raise or lower the signal
Summary of the method: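 Stress kinase signal reflects nuclear phospho-c-Jun staining in fixed, permeabilized cells exposed 72 h to compound at 0.39–200 uM; DMSO-normalized, fitted for increases or decreases.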

[18] = APR_HepG2_StressKinase_24hr: Apredica 24-hour HepG2 Assay for Stress Kinase (AID 2282922); conditions: HepG2 stress kinase (phospho-c-Jun) imaging, actives raise or lower the signal
Summary of the method: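 Read-out: phospho-c-Jun immunofluorescence (Cy3 secondary) quantified by high-content imaging at 20x, nuclei defined by Hoechst 33342. Human HepG2 liver cells dosed 24 hr, 0.39–200 uM, DMSO 0.5% v/v; gain or loss of signal fitted relative to DMSO.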

[19] = APR_HepG2_p53Act_72hr: Apredica 72-hour HepG2 Assay for p53 Activation (AID 2282923); conditions: high-content imaging, actives raise or lower the signal;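 note: average cellular p53 protein immunofluorescence intensity in HepG2 cells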
Summary of the method: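 Fixed-cell p53 staining (sheep primary, Cy5 secondary) measured by fluorescence imaging following 72 hr treatment at 0.39–200 uM in 0.5% DMSO; DMSO served as negative control and baseline.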

[20] = APR_HepG2_MitoMass_72hr: Apredica 72-hour HepG2 Assay for Mitochondrial Mass (AID 2282924); conditions: high-content imaging, actives raise or lower the signal;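 note: MitoTracker Red CMXRos stain intensity per cell imaged as mitochondrial mass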
Summary of the method: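 Read-out: MitoTracker Red fluorescence intensity from automated imaging (20x, six fields per well) in human HepG2 liver cells. Dosing ran 72 hr, 0.39–200 uM, 0.5% DMSO; bidirectional curve fitting versus DMSO baseline.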

Structure (SMILES): CCCCCC1C(=O)CCC1CC(=O)OC (centres undefined)
- AC50 [1]: 50 µM (active)

Structure (SMILES): CCCCCC(=O)O[C@]1(C(C)=O)CC[C@H]2[C@@H]3CCC4=CC(=O)CC[C@]4(C)[C@H]3CC[C@@]21C
- AC50 [1]: 0.00501 µM (active)

Structure (SMILES): CCOC(=O)CC1(C)OCC(C)O1 (centres undefined)
- outcome [1]: inactive

Structure (SMILES): O=C(c1ccc(OCCN2CCCCC2)cc1)c1c(-c2ccc(O)cc2)sc2cc(O)ccc12
- outcome [2]: inactive
- outcome [3]: inactive
- outcome [4]: inactive
- outcome [5]: inactive
- outcome [6]: inactive
- outcome [7]: inactive
- outcome [8]: inactive
- outcome [9]: inactive
- outcome [10]: inactive
- outcome [11]: inactive
- outcome [12]: inactive
- outcome [13]: inactive
- outcome [14]: inactive
- outcome [15]: inactive
- outcome [16]: inactive
- outcome [17]: inactive
- outcome [18]: inactive
- outcome [19]: inactive
- outcome [20]: inactive

Structure (SMILES): CC(C)(C)c1cc(CCC(=O)OCCSCCOC(=O)CCc2cc(C(C)(C)C)c(O)c(C(C)(C)C)c2)cc(C(C)(C)C)c1O
- outcome [1]: inactive

Structure (SMILES): O=S(=O)(O)c1cc(S(=O)(=O)O)c2c(N=Nc3ccccc3)c(O)ccc2c1
- outcome [1]: inactive

Structure (SMILES): C#C[C@]1(O)CC[C@H]2[C@@H]3CCc4cc(O)ccc4[C@H]3CC[C@@]21C
- AC50 [2]: 36.8 µM (active)
- outcome [3]: inactive
- AC50 [4]: 24.3 µM (active)
- outcome [5]: inactive
- AC50 [6]: 10.9 µM (active)
- outcome [7]: inactive
- outcome [8]: inactive
- AC50 [9]: 87.5 µM (active)
- AC50 [10]: 27.9 µM (active)
- AC50 [11]: 34.6 µM (active)
- AC50 [12]: 70.6 µM (active)
- outcome [13]: inactive
- AC50 [14]: 58.1 µM (active)
- outcome [15]: inactive
- AC50 [16]: 83.4 µM (active)
- outcome [17]: inactive
- outcome [18]: inactive
- AC50 [19]: 28.5 µM (active)
- outcome [20]: inactive

Structure (SMILES): CC(C)(C)c1cccc(O)c1
- outcome [1]: inactive

Structure (SMILES): [Na+]
- outcome [1]: inactive

Structure (SMILES): CCCCC(CC)COCCO (centres undefined)
- outcome [1]: inactive

Structure (SMILES): CC(=O)c1ccc(O)cc1
- outcome [1]: inactive

Structure (SMILES): NCCCOCCOCCOCCCN
- AC50 [1]: 10.2 µM (active)

Structure (SMILES): O=C(O)c1ccc(C(=O)O)c(C(=O)O)c1
- outcome [1]: inactive

Structure (SMILES): CN(C)c1ccc(C=O)cc1
- outcome [1]: inactive

Structure (SMILES): C[Si]1(C)N[Si](C)(C)N[Si](C)(C)N1
- outcome [1]: inactive

Structure (SMILES): CC(C)CCOC(=O)CC(C)C
- outcome [1]: inactive

Structure (SMILES): CC(C)(CO)CO
- outcome [1]: inactive

Structure (SMILES): CCCC(O)C(CC)CO (centres undefined)
- outcome [1]: inactive
